Bioassay records (PubChem)
Sfp PPTase inh: blocks B. subtilis Sfp PPTase activity | Biochemical Sfp PPTase activity, qHTS | Potency, µM, inactives show largest response in the series, negative = inhibition, hits mostly inhibitors | 310,000 compounds, 3.5% hits | AID 1490;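 also: the enzyme is Sfp with the accession as filed and its product quenches rhodamine fluorescence; potency is read from the fitted curve at half-maximal effect; 0% = enzyme reaction without inhibitor and -100% = no enzyme wells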
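Fluorescence-quenching assay with 15 nM Sfp, 5 uM rhodamine-CoA and 12.5 uM BHQ-2-labelled ybbR peptide in pH 7.6 Hepes/MgCl2 buffer. Enzyme was pre-incubated with compound for 15 min at room temperature. Rate was taken from the 30-min fluorescence change (525/598 nm).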
IMPase Li cell: membrane-permeable IMPase blocker, potentiated with lithium. CHO-M1 cells, IP1 TR-FRET (IP-One), carbachol + lithium. Potency, µM (doses to about 59.4 µM), for inactives: at the highest dose activity, negative = IMPase inhibition, usual class: inhibitors. 210,000 compounds, 0.35% hits. AID 1457;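 also: IP1 builds up when IMPase is blocked and the TR-FRET signal falls; potency is read from the fitted curve at half-maximal effect; plate controls were basal vehicle for no effect and high inhibitor control for full effect; nearly all actives have a fitted effect of over 50% in size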
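CHO cells stably expressing M1 receptor (2000/well, cultured 16–30 h) treated 30 min at 37C with compound plus low lithium. Cytosolic IP1 by TR-FRET (665/620 ratio and 620 channel) after 10 min lysis; AC50 by Hill fit.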
KDM4E inh: JMJD2E (human) inhibition. B2RXH2. JMJD2E catalytic domain, FDH-coupled NADH fluorescence (FDH is formaldehyde dehydrogenase). Potency, µM (doses to about 57.1 µM), for inactives: at the highest dose activity change, negative = inhibition, actives largely listed as inhibitors. 230,000 compounds, 1.6% hits. AID 2147; active = well fitted inhibition curve with a large enough effect, not every such curve was filed as active; inconclusive = small, poorly fitted or top-dose-only effect, or another doubt; inactive = no such curve, though single readings can be large or run the other way;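 also: potency is read from the fitted curve at half-maximal effect; 0% = wells with enzyme and -100% = buffer wells without enzyme; nearly all actives have a fitted effect of over 50% in size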
Target sequence (B2RXH2 1-337 limits assumed): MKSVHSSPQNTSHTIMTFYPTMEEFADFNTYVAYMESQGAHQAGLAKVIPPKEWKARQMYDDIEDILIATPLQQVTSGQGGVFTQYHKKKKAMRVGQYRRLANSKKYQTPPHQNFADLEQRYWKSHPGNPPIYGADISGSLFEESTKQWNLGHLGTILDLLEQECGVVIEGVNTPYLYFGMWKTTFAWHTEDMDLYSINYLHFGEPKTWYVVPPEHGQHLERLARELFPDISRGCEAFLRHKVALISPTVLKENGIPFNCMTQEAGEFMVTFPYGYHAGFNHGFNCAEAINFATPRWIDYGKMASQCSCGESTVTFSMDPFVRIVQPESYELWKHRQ
Epigenetic reg: epigenetic control regulation, reporter derepression; Potency, µM (top dose mostly 53.9 µM), inactives show at the highest dose GFP activation, usual class: activators; AID 1865; 280,000 compounds, 0.2% hits; murine LDR cells, GFP reporter derepression, 30 h; also: potency is read from the fitted curve at half-maximal effect; % of control where 0% means no effect; nearly all actives have a fitted effect of over 60% in size
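Derepression of a silenced CMV-GFP reporter in murine LDR cells is scored by enumerating GFP-positive cells with a laser-scanning microplate cytometer after 30 hours of treatment at 37 C.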
NPSR antagonist: neuropeptide S receptor (human) antagonism, cAMP | Q6W5P4 | 220,000 compounds, 1% hits | AID 1461 | CHO-NPSR cells, cAMP TR-FRET, antagonist mode | Potency, µM (titrated, usually from 38.3 µM), for the others: top-dose activity change, negative = inhibition, hits mostly inhibitors; also: potency is read from the fitted curve at half-maximal effect; % is scaled to controls: 0 for no effect and ±100 for the full control effect; nearly all actives have a fitted effect of over 50% in size
GCN5L2 inh: GCN5L2 (KAT2A) acetyltransferase inhibition. 390,000 compounds, 0.21% hits. GCN5L2 HAT assay, ThioGlo1 CoA-SH fluorescence. Potency, µM (doses to about 58.9 µM), for the others: top-dose activity change, negative = inhibition, most hits filed as inhibitors. AID 504327. Q92830; also: potency is read from the fitted curve at half-maximal effect; % is scaled to controls: 0 for no effect and ±100 for the full control effect
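Preincubate 20nM GCN5L2 with compound 15 min, RT → add 50uM ThioGlo1 + 75uM H3(1-25) + 70uM acetyl-CoA → read fluorescence 0 and 20 min. Primary qHTS; fluorescent artifacts likely.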
Sfp inh conf: confirmation of Bacillus subtilis Sfp PPTase inhibitors. Sfp PPTase enzymatic assay, qHTS titration. 380 compounds, 79% hits. Potency, µM (doses to about 114 µM), for the others: top-dose activity change, negative = inhibition, most hits filed as inhibitors. shares compounds with Sfp PPTase inh;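 also: potency is read from the fitted curve at half-maximal effect; plate controls were uninhibited Sfp reaction for no effect and no enzyme control for full effect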
Target sequence (Q9F4F7 whole entry, looked up): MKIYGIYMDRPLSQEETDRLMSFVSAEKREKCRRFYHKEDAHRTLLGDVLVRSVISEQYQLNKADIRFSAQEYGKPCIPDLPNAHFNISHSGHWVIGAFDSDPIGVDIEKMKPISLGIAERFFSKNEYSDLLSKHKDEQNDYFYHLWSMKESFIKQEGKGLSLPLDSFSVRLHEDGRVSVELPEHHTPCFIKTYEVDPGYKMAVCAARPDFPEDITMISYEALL
Sfp PPTase gel: Blocks Sfp PPTase activity, gel read-out | 210 compounds, 20% hits | purified Sfp, gel-based phosphopantetheinylation read-out | Potency, µM, hits mostly inhibitors | shares compounds with Sfp PPTase inh;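 active = potency below 100 µM; inconclusive = dose-dependent response but potency above 100 µM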;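 also: band intensities scaled against SCH202676 control wells before curve fitting; potency is an IC50 for inhibitors of Sfp transfer activity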
Numbers without * were called inactive; i = inactive; ? = inconclusive; · = no result shown; [ ] = remark or other dose. This is a sample that favours compounds with a hit; in the whole collection about 3.6% have one here. Unless noted, calls follow the shape of the dose curve; as a rule, active = well fitted curve in the direction sought with a large enough effect; inconclusive = small, poorly fitted or top-dose-only effect, or another doubt; inactive = no such curve, though single readings can be large; an effect the other way counts as inactive or inconclusive.

SMILES | Sfp PPTase inh | IMPase Li cell | KDM4E inh | Epigenetic reg | NPSR antagonist | GCN5L2 inh | Sfp inh conf | Sfp PPTase gel
C=C[C@@]1(C)CC[C@H]2C(=CC[C@@H]3[C@]2(C)CCC[C@@]3(C)C(=O)O)C1 | 11% | · | · | · | · | ? | · | ·
O=[N+]([O-])c1ccc(S(=O)(=O)Cc2ccccc2)c2nonc12 | · | 7% | · | · | · | · | · | ·
CC1CCN(CCCn2c(=S)[nH]c3c(sc4ccccc43)c2=O)CC1 | -23% | -19% | -4% | 1% | -21% | -2% | · | ·
COc1ccc2c(=O)c3c(=O)n(Cc4ccco4)c(-c4ccccc4)nc3oc2c1 | 32µM* | 9%[38.3 µM] | -10% | -1% | -27%[46.1 µM] | -13% | · | ·
CC(=O)CCc1oc2ccc(NC(C)=O)cc2c1-c1ccc(C)o1 | 13µM* | 11%[38.3 µM] | ? | 5% | -6%[46.1 µM] | -4% | 15µM* | i
COc1ccc(NS(=O)(=O)c2cc(NC(=O)COc3ccccc3)ccc2N2CCOCC2)cc1 | · | · | · | · | · | -9% | · | ·
CC(=O)N[C@@H](CC(C)C)C(=O)N[C@@H](CC(C)C)C(=O)N[C@H](C=O)CCCN=C(N)N | -3% | · | · | · | · | -2% | · | ·
Nc1c(C(=O)Nc2ccccc2F)sc2nc(-c3ccco3)ccc12 | 4µM* | ? | ? | ? | 20%[46.1 µM] | -4% | 1.7µM* | ·
O=C(O)Cn1ncc2c1-c1ccoc1CC2 | 45µM* | -4%[38.3 µM] | ? | 12% | 14%[46.1 µM] | 1% | ? | ·
O=C(O)/C(=C/c1ccco1)NC(=O)c1ccc(Br)o1 | -14% | · | · | · | · | 0% | · | ·
Cc1ccc(-c2nc(N)sc2CC(=O)OCC(=O)N2C(C)CCCC2C)cc1 (centres undefined) | 18µM* | 4% | 4% | -1% | -17% | 18% | 37µM* | i
COc1ccc2c(c1)C(c1cc(OC)c(OC)c(OC)c1)CC(=O)O2 (centres undefined) | -1% | 12% | · | -2% | · | 7%[88.6 µM] | · | ·
C=CCNC(=O)/C(=C\c1ccco1)NC(=O)c1ccco1 | 12% | · | · | · | · | -7% | · | ·
Cc1ccc(-c2nc3cnccn3c2Nc2ccccc2)o1 | 4.5µM* | 0%[38.3 µM] | ? | 18% | -3%[46.1 µM] | -20% | 3.3µM* | ·
COc1ccccc1N1C(=O)C=C(Sc2nc(C)cc(C)n2)C1=O | 3.2µM* | · | 1% | 9% | ? | -10% | 1.7µM* | 6.2µM*
O=C(O)c1cc(/C=C/C(=O)c2cc(F)ccc2O)c2c(c1)COCO2 | 22µM* | · | -30% | -1% | -32% | -1% | 47µM* | i
Cc1ccccc1/C=N/Nc1nc2ccccc2[nH]1 | ? | -6% | -18% | -6% | -40% | -11% | · | ·
O=C(O)C1NCCN(C(=O)c2ccc3c(ccc4ccccc43)c2)C1C(=O)O (centres undefined) | -10% | · | · | · | · | -10% | · | ·
CC1CCN(S(=O)(=O)c2ccc3ncn(CC(=O)Nc4ccccc4C(F)(F)F)c(=O)c3c2)CC1 | · | · | · | -1% | · | -3% | · | ·
O=C(O)c1cc(=O)c2c3nc4ccccc4oc-3cc(=O)c2[nH]1 | 45µM* | · | · | · | · | -23% | 53µM* | ·
O=C(NCc1ccco1)/C(=C\c1ccco1)NC(=O)c1ccco1 | 45µM* | · | -2% | -1% | 52% | -8% | · | ·
CCCCC/C=C\C/C=C\C/C=C\CCCCCCC(=O)NCCc1ccc(O)c(O)c1 | 6% | 13% | 2% | ? | · | · | · | ·
COC(=O)c1ccccc1NC(=O)Cn1cnc2ccc(S(=O)(=O)N3CCC(C)CC3)cc2c1=O | 89µM* | 0%[38.3 µM] | -5% | -1% | -5%[46.1 µM] | -7% | · | ·
COC(=O)C1=C[C@@H](C(=O)OC)C2C3=C(C(=O)[C@]2(CC(C)C)NC(=O)c2ccccc2)[C@H](C)n2c(=O)n(C)c(=O)n2[C@@H]3C1 (some centres undefined) | 19% | · | · | · | · | · | · | ·
O=C(CC(Nc1ccc(Cl)cc1)C(=O)O)c1ccccc1 (centres undefined) | 7.1µM* | -10% | 20% | -2% | 4%[46.1 µM] | 2% | ? | ?
SMILES | Sfp PPTase inh | IMPase Li cell | KDM4E inh | Epigenetic reg | NPSR antagonist | GCN5L2 inh | Sfp inh conf | Sfp PPTase gel
CCOc1cc(/C=N/NC(=O)C(=O)N/N=C/c2ccc(O)c(OCC)c2)ccc1O | 22% | · | · | · | · | 1% | · | ·
O=C(c1ccc(-c2ccc([N+](=O)[O-])cc2)o1)N1CCCCC1 | 16µM* | 24% | -15% | -1% | -25% | -2% | 19µM* | ?
Cc1cc(C(F)(F)F)nn1Cc1ccc(C(=O)NCc2ccco2)o1 | 0.89µM* | 14%[38.3 µM] | -27% | 4% | -24%[46.1 µM] | -10% | 47µM* | ·
Cc1ccccc1-c1ccc2ncnc(NCCN3CCOCC3)c2c1 | 7% | 11% | · | · | · | -24% | · | ·
CC(C)N(CCC(=O)c1ccc2ccccc2c1)Cc1ccccc1 | 4µM* | 13% | 35µM* | ? | -14%[46.1 µM] | ? | 15µM* | ?
COC(=O)C1=C(C)NC(C)=C(C(=O)OCC(C)C)C1c1ccccc1[N+](=O)[O-] (centres undefined) | 40µM* | · | · | · | · | 14% | 37µM* | ·
COC(=O)c1cc(C)nc(Sc2ccccc2N)n1 | 2µM* | · | ? | 11% | -23% | 1% | 4.2µM* | ·
CO/N=C(/C(=O)N[C@@H]1C(=O)N2C(C(=O)O)=C(CSc3cnns3)CS[C@H]12)c1csc(N)n1 | 40µM* | · | · | · | · | -8% | 53µM* | 56µM*
CC(C)c1nc(SCC(=O)NC2CCCC2)c2ccccc2n1 | 9% | · | · | · | · | -2% | · | ·
N#C/C(=C/c1ccc(N2CCCCC2)o1)c1cccc(F)c1 | 2.8µM* | 30%[38.3 µM] | ? | 6.3µM* | 10µM* | -12% | 21µM* | 19µM*
On1c2c(c3c4nonc4ccc31)CCCC2 | 45µM* | 9% | -10% | -2% | -4%[46.1 µM] | -12% | 66µM* | ·
Clc1ccccc1-c1nnc2sc(CCc3ccccc3)nn12 | 13µM* | 11% | 1% | 0% | -15%[46.1 µM] | -11% | 12µM* | ·
CCC(=O)NC(c1cccs1)c1cc(Br)c2cccnc2c1O (centres undefined) | · | · | · | · | · | -2% | · | ·
CCn1c(O)c(C(C#N)=C2N=c3ccccc3=N2)c2ccccc21 | 6% | 21%[38.3 µM] | 0% | 0% | -4%[46.1 µM] | -18% | · | ·
CCOC(=O)N1CCC(NC(=O)C2CCN(C(=O)N3CC(C)Oc4ccc(C)cc43)CC2)CC1 (centres undefined) | -3% | -14%[38.3 µM] | 2% | 1% | -1%[46.1 µM] | · | · | ·
N#C/C(=C/c1ccc(N2CCCCCC2)o1)c1ccc(Cl)cc1 | 5µM* | 20%[38.3 µM] | -28% | 7.1µM* | 10µM* | -23% | 19µM* | ·
CCOC(=O)c1nn(-c2ccccc2)c(=O)c2c(N)scc12 | 13µM* | 0%[38.3 µM] | ? | -1% | 1%[46.1 µM] | -21% | 19µM* | ·
CC1CCCN(C(=O)c2nn(C)c3c2CSc2ccccc2-3)C1 (centres undefined) | 45µM* | · | · | · | · | ? | 53µM* | ·
